# According to PubChem BioAssay (NCI):
# Compounds without any hit were thinned out: in the full panel of roughly 83,000, 20% have a hit.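 Negative percent growth values reflect cell death: -40 means 40% of the cells present at the start died, and -100 means all died.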 Unmarked numbers belong to inactive results. Calls of active or inactive are those of the source.
# Tested on: NCI-H322M lung
# Experiment: NCI-60 one-dose screen, 48 h (100 = growth as untreated, 0 = no growth, -100 = all killed)
# Details: 10 µM unless noted
# Procedure: Growth inhibition of the NCI-H322M human Non-Small Cell Lung tumor cell line is measured as a screen for anti-cancer activity. Cells are grown in 96 well plates and exposed to the test compound for 48 hours. Compounds are tested at a single concentration, which is 10^-5 M for most compounds. The reported endpoint is percent growth (GI% or GIPRCNT), where numbers from 0 - 100% represent growth inhibition, and numbers from -100% - 0 represent cell death. For example, a value of 40 represents 60% growth inhibition. A value of 0 means no net growth occurred over the course of the experiment. A value of -40 indicates 40% of cells at the beginning of the experiment died by the end of the experiment. A value of -100 means all cells are dead at the end of the experiment.
# NCI-60 Human Tumor Cell Lines Screen was performed using the standard one-dose NCI protocol, which is described in more detail at https://dtp.cancer.gov/discovery_development/nci-60/default.htm.
# Compounds with GIPRCNT values below 10 were considered active. Activity score was based on GIPRCNT using the following formula: […]
# Score is 0 for GIPRCNT values of 100 or above, 50 for GIPRCNT values of 0, and 100 for GIPRCNT values of -100.
row,SMILES,growth
1,COc1ccc(C(O)c2cc3c(N)c(C(=O)Nc4ccc(Cl)cc4)sc3nc2C)cc1 (stereo not given),44.6%
2,CCCCCCCCCCCCC1CCC/C=C\CCC(=O)O1 (stereo not given),117%
3,COc1ccc(Nc2nc(N)nc3c2CCc2occc2-3)cc1,95.3%
4,Cc1cc(NC(=O)c2cnc(N3CCN(CCOCCOCCOCCOCCC(=O)N[C@H](C(=O)N4C[C@H](O)C[C@H]4C(=O)N[C@@H](C)c4ccc(-c5scnc5C)cc4)C(C)(C)C)CC3)cn2)c2ncccc2c1,35.6%
5,CC(=O)CCSc1ccc(OC(C)=O)cc1,103%
6,CN(C)C(=O)OCc1nc2c(N3CCOCC3)nc(-c3ccccc3)nc2n1C,53.4%
7,C=C1C(=O)O[C@H]2[C@H]1CC/C(CNC(=O)/C=C/c1ccccc1F)=C\CC[C@@]1(C)O[C@@H]21,73.9%
8,COc1cccc(/C=C2\COc3ccc(-c4ccccc4)cc3C2=O)c1,45.4%
9,O=C(CN1CCOCC1)Nc1ccc2ncnc(Nc3ccc(OCc4cccc(F)c4)c(Cl)c3)c2c1,20.9%
10,Clc1nc(Cl)c2ncn(CCOCCn3cnc4c(Cl)nc(Cl)nc43)c2n1,-97.1% (active)
11,CCNC(=O)c1[nH]cc(-c2ccc(OC)cc2)c1-c1cc(OC)c(OC)c(OC)c1,51.6%
12,Cc1ccccc1-c1cc(Cc2ccc(F)cc2)c(=O)[nH]n1,94.3%
13,CCOC(=O)C1CC(=O)c2cc(OC)c(OC)cc2C1 (stereo not given),123%
14,Nc1nc(SN=Nc2ccc(S(N)(=O)=O)cc2)c2[nH]cnc2n1,56.4%
15,CC(C)CCSc1nc(NNC(N)=O)c(C#N)c(-c2ccccc2)n1,106%
16,Cn1c(COC(=O)NCCn2ccnc2)nc2c(N3CCOCC3)nc(-c3ccccc3)nc21,33.4%
17,O=S(=O)(NCCCNc1nccc(-c2c(-c3ccccc3)nc3occn23)n1)c1ccc(Cl)cc1,99.9%
18,c1ccc(N2N=C(c3cccc(Nc4ccncc4)c3)CC2c2ccc3c(c2)OCO3)cc1 (stereo not given),42.7%
19,Cc1ccc(C2CC(c3cccc(Nc4ccncc4)c3)=NN2c2ccc(Cl)cc2)cc1 (stereo not given),-99.7% (active)
20,CCCN=C(N)c1ccc(NC(=O)c2ccc(C(=O)Nc3ccc(C(N)=NCCC)cc3)cc2)cc1,96.2%

row,SMILES,growth
1,COc1cc(C(=O)/C=C/c2c(C)n([O-])c3ccc(Cl)cc3[n+]2=O)cc(OC)c1OC,102%
2,O=C(N/N=C/c1cccc(O)c1)c1ccccc1Nc1cccc(C(F)(F)F)c1,77.9%
3,Cc1ccccc1C(c1ccccc1)c1ccccc1C,90.9%
4,CCNNC(=O)[C@@H]1[C@H](c2cc(OC)c(OC)c(OC)c2)c2cc3c(cc2[C@H](O)[C@H]1CO)OCO3,43.7%
5,Nc1nnc2cc(Cl)ccc2n1,94.5%
6,COc1ccc(/C=C2\COc3ccc(-c4ccccc4)cc3C2=O)cc1O,66.7%
7,O=C(c1ccccc1)N1N=C(c2ccc(-n3ccc(C(F)(F)F)n3)cc2)CC1c1ccc[nH]1 (stereo not given),80.6%
8,Cc1[nH]n(C(=O)c2ccncc2)c(=O)c1N=Nc1ccc(F)c(Cl)c1,110%
9,Cc1n[nH]c(C)c1-c1c(C)n[nH]c1C,28.6%
10,Clc1cc(Cl)cc(N2N=C(c3cccc(Nc4ccncc4)c3)CC2c2ccc(Br)cc2)c1 (stereo not given),73.1%
11,FC(F)(F)c1cccc(Nc2ccccc2)c1,109%
12,COc1ccc(C(=O)/C=C/c2c(OC)cc(OC)cc2OC)c(OC)c1,56.2%
13,O=C1CCCN1c1cccc2cccnc12,102%
14,COc1ccc(/C=N/NC(=O)c2cccc3cc[nH]c23)cc1O,49.8%
15,O=S(=O)(NCCNc1nccc(-c2c(-c3ccc(F)c(O)c3)nc3occn23)n1)c1ccccc1,72.7%
16,Clc1ccc(N2N=C(c3cccc(Nc4ccncc4)c3)CC2c2ccccc2)cc1 (stereo not given),92.7%
17,O=C(N=Nc1c(O)[nH]c2ccc(F)cc12)c1cc2ccccc2[nH]1,94.4%
18,COC(=O)C1=C(C(=O)ONCCN(C)C)C2C=CC1(C(Cc1ccccc1)Nc1ccc(F)cc1)O2 (stereo not given),92.8%
19,CCCCCCOc1ccc(C(=N)N(CCCC)CCCC)c2ccccc12,-93.6% (active)
20,CCOc1ccc(/C=N/Nc2cc(C)nc3ccc(Cl)cc23)cc1,66.9%
